Screening data (PubChem BioAssay)
HCV inhibitor = qHTS Assay for Inhibitors of Hepatitis C Virus (HCV); Huh7.5.1 HCVcc-Cre infection, luciferase reporter, 44 h; Potency, µM (doses to about 41.8 µM), inactives show at the highest dose activity change, negative = inhibition, most hits filed as inhibitors; 3.4% of 340,000 active; AID 651820, 2012; note: potency is the fitted concentration of half-maximal effect; % is set by controls: 0 for no effect and ±100 for the full control effect
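HCVcc-Cre virus at an moi near 0.5 was added right after compound to cells cultured 4 h from seeding (1,000 cells/well). Luciferase activity was determined 44 h later, 15 min after substrate addition at RT.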
Pf growth 96h = Primary qHTS for delayed death inhibitors of the malarial parasite plastid, 96 hour incubation; P. falciparum luciferase reporter growth, 96 h; Potency, µM (highest dose often 28.7 µM), for inactives: at the top dose activity change, negative = inhibition, actives largely listed as inhibitors; 6.9% of 320,000 active; AID 504834, 2011; note: potency is the fitted concentration of half-maximal effect; % is set by controls: 0 for no effect and ±100 for the full control effect
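Compounds incubated with erythrocytes infected by luciferase-expressing P. falciparum (2% hematocrit, 0.05% parasitemia final) for 96 hours, 37 C in 5% CO2. Growth inhibition scored as decreased luciferase luminescence.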
HCMV antiviral = qHTS Assay for inhibitors of the human cytomegalovirus (HCMV); activity change, negative = inhibition, % at 57.5 µM; HFF cells, HCMV-luciferase reporter, 72 h; active compounds read low; AID 1259415, 2018; 4.5% of 410,000 active; in the data active = activity change below about -60%; inconclusive = no clear call, values can overlap the other calls; inactive = above about -39%; note: % is set by controls: 0 for no effect and ±100 for the full control effect
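HFF cells seeded 16 h at 37C, treated with compounds, infected with luciferase-reporter HCMV at MOI 1 PFU/cell; luciferase read at 72 h post infection, normalized to buffer-only and Salinomycin controls.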
Sm TGR block = qHTS Assay for the Inhibitors of Schistosoma Mansoni Peroxiredoxins | Schistosoma mansoni thioredoxin glutathione reductase (TGR), Q962Y6 | Potency, µM (series often up to 114 µM), without a hit: at the top dose activity change, negative = inhibition, usual class: inhibitors | purified TGR, DTNB reduction, TNB absorbance 405 nm | 3% of 360,000 active; note: potency is the fitted concentration of half-maximal effect; % is set by controls: 0 for no effect and ±100 for the full control effect; nearly all actives have a fitted effect of over 60% in size
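First, TGR (20 nM dispensed) and NADPH were mixed with compound. Second, a 15 min room-temperature incubation followed. Third, further NADPH and then DTNB were added to start the reaction. Finally, TNB absorbance was monitored kinetically.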
SARS PLP yeast = qHTS of Yeast-based Assay for SARS-CoV PLP; AID 485353, 2010; S. cerevisiae expressing SARS-CoV PLpro, growth rescue; 0.19% of 330,000 active; Potency, µM (titrated, usually from 32.9 µM), without a hit: at the highest dose activity, positive = growth rescue, most hits filed as activators; calls by dose curve; note: potency is the fitted concentration of half-maximal effect; 0% is about no effect; nearly all actives have a fitted effect of over 55% in size
Pf growth 48h = Primary qHTS for delayed death inhibitors of the malarial parasite plastid, 48 hour incubation | 5.9% of 310,000 active | AID 504832, 2011 | Potency, µM (series often up to 28.7 µM), for the others: top-dose activity change, negative = inhibition, actives largely listed as inhibitors | P. falciparum luciferase growth in erythrocytes, 48 h; note: potency is the fitted concentration of half-maximal effect; % is set by controls: 0 for no effect and ±100 for the full control effect
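A one-generation exposure of luciferase-tagged malaria parasites in RPMI 1640/Albumax erythrocyte culture, 37 C and 5% CO2. Inhibition is inferred from decreased luminescence after adding detection reagent.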
Numbers without * were called inactive; ? = inconclusive; / = no result shown; [ ] = remark or other dose. Most compounds without a hit are left out; they make up all but 15% or so of the library. Unless noted, calls come from the whole dose curve; as a rule, active = well fitted curve in the direction sought with a large enough effect; inconclusive = small, poorly fitted or top-dose-only effect, or another doubt; inactive = no such curve, though single readings can be large; an effect the other way counts as inactive or inconclusive.

SMILES	HCV inhibitor	Pf growth 96h	HCMV antiviral	Sm TGR block	SARS PLP yeast	Pf growth 48h
O=C(CNS(=O)(=O)c1ccccc1F)NNC(=O)c1ccc(Br)cc1	4%	21%	-32	-5%	0%	4%
O=c1c2ccccc2nc(/C=C/c2ccc3c(c2)OCO3)n1-c1ccccc1	?	10µM*	-11	12%	4%	?
O/N=C/c1ccc2ccccc2c1	9%	44%	11	16%	-1%	30%
CC1(c2nnc(Cc3ccccc3)o2)CC(c2ccccc2[N+](=O)[O-])=NO1 (centres undefined)	4%	76%	/	3.2µM*	0%	6%
CCOc1ccc(N(CC(=O)NC2CCCCC2)S(=O)(=O)c2ccc(C)cc2)cc1	2%	10%	-40	-7%	-1%	?
O=c1c2ccccc2nnn1CSc1nc2ccccc2c(=O)n1Cc1ccco1	-3%	24%	?	0%	?	1%
Clc1ccc2c(c1)-c1[nH]ncc1CS2	-23%	9%	-61*	?	-1%	0%
c1ccc2c(N3CCCC3)nc(-c3ccncc3)nc2c1	?	?	-33	1%	-12%	?
COc1cc(/C=C2/C(=N)N3C(=NC2=O)SN=C3S(C)(=O)=O)ccc1OS(=O)(=O)c1ccccc1	/	?	/	-17%	8%	-8%
CCOC(=O)c1c(S(=O)(=O)Nc2ccc(C)cn2)c(C)n(C)c1C	8%	10µM*	0	-1%	7%	17%
CCN(CC)c1cc(C)c2cc(NC(=O)/C=C/c3ccc(C)cc3)ccc2n1	/	/	-11	-2%	/	/
COc1cc2ccccc2cc1C(=O)Nc1ccccc1Cl	?	32%	66	1%	-10%	?
COc1ccc(N(C)S(=O)(=O)c2ccc(Cl)c(C(=O)NCC(C)(C)N3CCOCC3)c2)cc1	?	?	?	-5%	0%	?
Cc1ccc(S(=O)(=O)N2CCC(C(=O)Nc3ccccc3N3CCCC3)CC2)c(C)c1	?	?	?	?	6%	9.3µM*
COc1ccc(-c2csc(NC(=O)C3COc4ccccc4O3)n2)cc1OC (centres undefined)	11µM*	?	-8	3%	-2%	-29%
O=S(=O)(Nc1nc(-c2sccc2Cl)cs1)c1cc(Cl)ccc1Cl	7%	138%	/	-25%	-22%	39%
C[C@H](CO)N1C[C@H](C)[C@H](CN(C)C(=O)Cc2ccncc2)Oc2ncc(Br)cc2C1=O	/	/	1	/	/	/
CCN(CC(=O)Nc1ccc(NC(C)=O)cc1)C(=O)c1oc2ccccc2c1C	6%	38%	-14	-6%	1%	37%
O=C(CSc1nnc2ccccn12)NCc1ccc2c(c1)OCO2	13%	282%	-79*	3%	-1%	15%
COCC(=O)N1CC(=O)N2[C@@H](CO)[C@H](c3ccc(Br)cc3)[C@@H]2C1	/	/	3	/	/	/
Cc1ccccc1C(=O)Nc1cc(S(=O)(=O)N2CCCCC2)ccc1N1CCN(C)CC1	-17%	9.3µM*	68	-8%	6%	?
CC1C(=O)N2CCCc3cc(NC(=O)C(=O)NCCc4ccc(F)cc4)cc1c32 (centres undefined)	11µM*	?	24	8%	-1%	?
CCN(C(=O)COC(=O)/C=C/c1ccco1)c1c(N)n(Cc2ccccc2)c(=O)[nH]c1=O	?	-26%	10	20µM*	1%	-23%
